Experimental data reported in PubChem BioAssay AID588664 (The Scripps Research Institute Molecular Screening Center, 2011).
The whole screen tested about 360,000 compounds, of which about 1,400 (0.39%) were called active. Cut-off read from the data, not from the text of the source: active = inhibition above about 5% (passing the limit was not always enough); inactive = the rest. Only a selection was taken, and actives are over-represented in it overall.

The compounds below were run against Tyrosine-protein kinase ABL1 (Homo sapiens) + Ras and Rab interactor 1 (Homo sapiens) (UniProt P00519+Q13671) (assay: disruptors of human Abl and Rin1 association – biochemical, TR-FRET, primary screen (AID 588664)). Settings: TR-FRET Rin1/Abl binding, at 7.35 µM, active compounds read high.
Chain of Tyrosine-protein kinase ABL1 (Homo sapiens) + Ras and Rab interactor 1 (Homo sapiens) (P00519 whole entry, looked up): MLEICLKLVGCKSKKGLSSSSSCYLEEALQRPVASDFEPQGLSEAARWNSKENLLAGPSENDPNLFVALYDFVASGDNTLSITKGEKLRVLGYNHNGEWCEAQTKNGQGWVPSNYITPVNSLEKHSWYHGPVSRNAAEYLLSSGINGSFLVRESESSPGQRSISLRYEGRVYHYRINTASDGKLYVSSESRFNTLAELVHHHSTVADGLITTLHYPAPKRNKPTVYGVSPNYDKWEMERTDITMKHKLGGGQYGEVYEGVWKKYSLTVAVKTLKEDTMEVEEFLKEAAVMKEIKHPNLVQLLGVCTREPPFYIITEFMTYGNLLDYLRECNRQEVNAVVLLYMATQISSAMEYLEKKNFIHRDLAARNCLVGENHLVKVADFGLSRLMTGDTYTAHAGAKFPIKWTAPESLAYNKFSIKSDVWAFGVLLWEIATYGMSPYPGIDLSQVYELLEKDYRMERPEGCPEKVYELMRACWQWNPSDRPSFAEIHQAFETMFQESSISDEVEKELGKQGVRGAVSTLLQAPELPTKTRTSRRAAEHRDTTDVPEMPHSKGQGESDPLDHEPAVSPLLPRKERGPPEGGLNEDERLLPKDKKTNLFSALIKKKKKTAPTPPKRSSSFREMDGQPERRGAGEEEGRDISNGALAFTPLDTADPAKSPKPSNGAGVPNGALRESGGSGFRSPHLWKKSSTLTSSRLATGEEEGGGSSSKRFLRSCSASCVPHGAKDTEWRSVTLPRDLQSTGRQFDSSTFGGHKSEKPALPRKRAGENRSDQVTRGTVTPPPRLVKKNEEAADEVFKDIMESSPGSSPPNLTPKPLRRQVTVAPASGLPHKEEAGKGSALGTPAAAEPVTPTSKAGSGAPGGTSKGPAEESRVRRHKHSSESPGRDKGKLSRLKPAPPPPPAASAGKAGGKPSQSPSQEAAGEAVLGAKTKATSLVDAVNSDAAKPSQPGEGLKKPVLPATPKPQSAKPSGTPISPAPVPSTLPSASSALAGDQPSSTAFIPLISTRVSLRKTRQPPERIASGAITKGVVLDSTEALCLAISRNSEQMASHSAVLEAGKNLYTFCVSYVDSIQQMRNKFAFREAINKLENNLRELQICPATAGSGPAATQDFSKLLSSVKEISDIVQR
Chain of Tyrosine-protein kinase ABL1 (Homo sapiens) + Ras and Rab interactor 1 (Homo sapiens) (Q13671 whole entry, looked up): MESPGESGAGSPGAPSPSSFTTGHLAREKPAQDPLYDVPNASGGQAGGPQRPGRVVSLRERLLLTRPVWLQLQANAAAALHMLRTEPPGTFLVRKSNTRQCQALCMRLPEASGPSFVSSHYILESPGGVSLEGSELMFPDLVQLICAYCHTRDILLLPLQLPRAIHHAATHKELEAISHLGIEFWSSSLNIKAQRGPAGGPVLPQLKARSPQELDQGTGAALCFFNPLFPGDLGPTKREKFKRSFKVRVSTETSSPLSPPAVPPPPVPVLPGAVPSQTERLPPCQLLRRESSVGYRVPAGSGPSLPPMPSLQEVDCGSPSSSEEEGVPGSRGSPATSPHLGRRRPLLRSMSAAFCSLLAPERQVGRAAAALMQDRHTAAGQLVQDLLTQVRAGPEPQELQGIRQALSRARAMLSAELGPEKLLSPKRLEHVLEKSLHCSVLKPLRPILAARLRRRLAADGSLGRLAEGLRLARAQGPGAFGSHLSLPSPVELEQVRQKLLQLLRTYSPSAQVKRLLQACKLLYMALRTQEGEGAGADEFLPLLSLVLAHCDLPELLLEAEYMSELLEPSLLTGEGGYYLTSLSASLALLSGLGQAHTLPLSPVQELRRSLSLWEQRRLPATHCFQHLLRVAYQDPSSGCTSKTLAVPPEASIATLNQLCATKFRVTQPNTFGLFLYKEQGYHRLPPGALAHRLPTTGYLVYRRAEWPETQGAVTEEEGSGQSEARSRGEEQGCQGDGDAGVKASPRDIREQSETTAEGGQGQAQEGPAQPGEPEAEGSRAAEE
For `Cc1ccccc1N1CCN(CC(=O)NCc2ccc(Cl)cc2)CC1`, the inhibition was 1.14% (inactive). In the case of `CCc1ccc(CN(C)C(C)C(=O)Nc2ccc(S(=O)(=O)N3CCCC3)cc2)cc1` (stereo unspecified), the inhibition is reported as 12.4% (active). For `OCCNc1nc2ccccc2n1-c1ncnc2sc3c(c12)CCC3`, the inhibition was -1.62% (inactive). In the case of `Cc1ccc(C)c(NC(=O)CN(C)C(=O)COc2ccc3ccccc3c2)c1`, the inhibition is reported as 0.05% (inactive). For `CN(C)c1ccc(CNC(=O)CN2C(=O)COc3ccc(S(=O)(=O)N4CCCC4)cc32)cc1`, the inhibition was 2.18% (inactive). With `COC(=O)c1ccccc1NC(=O)CSc1ccccn1` the inhibition was -0.76% (inactive). In the case of `CC(C)(C)c1ccc(Cn2nnc3c(=O)[nH]c(C4CCCN(C(=O)c5ccco5)C4)nc32)cc1` (stereo unspecified), the inhibition is reported as 0.48% (inactive). With `Cc1cc(C(F)(F)F)nn1CC(=O)N1CCCC1` the inhibition was -1.33% (inactive). With `N#C/C(=C\N1CCOCC1)S(=O)(=O)c1ccc(Cl)cc1` the inhibition was 0.04% (inactive). For `O=S1(=O)CC(N2CCN(c3ccccn3)CC2)CN1Cc1ccc(F)cc1` (stereo unspecified), the inhibition was 1.04% (inactive). With `Cc1ccccc1CN1C[C@@H]2C[C@@H](c3ccc4nsnc4c3)N3CCC[C@@]23C1=O` the inhibition was 8.18% (active). With `CN(CC(=O)NCCc1ccc(S(N)(=O)=O)cc1)CC(=O)Nc1ccc(Cl)cc1` the inhibition was 2.85% (inactive). With `O=C1CC(Cc2ccccc2)C(=O)N1c1ccc(Cl)cn1` (stereo unspecified) the inhibition was -3.26% (inactive). For `COCCNc1ncnc2c1ncn2[C@H]1CN(Cc2ccc(OC)cc2)C[C@@H](CO)O1`, the inhibition was -1.27% (inactive). For `CCOC(=O)N1CCN(C(=O)C2CCN(c3ncnc4c3sc3cccc(F)c34)CC2)CC1`, the inhibition was 18.2% (active). For `CCc1cc2c(N3CCN(c4nnc(CC)s4)CC3)ncnc2s1`, the inhibition was 7.4% (active). `C=CCn1c2ccccc2c2nnc(SCc3[nH]c(=O)[nH]c3C(=O)CCCCC(=O)OCC)nc21` was tested, and the inhibition was 59.4% (active). With `O=C1CC2(CCCCC2)Oc2ccc(OCC(=O)N3CCOCC3)cc21` the inhibition was -3.03% (inactive). `CN1CCN(C(CNS(=O)(=O)c2cccs2)c2cccnc2)CC1` (stereo unspecified) was tested, and the inhibition was 1.76% (inactive). In the case of `CC12CCC(=O)C=C1CCC1C2C(O)CC2(C)C1CCC2(O)C(O)CO` (stereo unspecified), the inhibition is reported as 4.13% (inactive). `Cc1ccc(C)c(NS(=O)(=O)c2ccc(OCC(=O)NCc3cccnc3)cc2)c1` was tested, and the inhibition was 2.47% (inactive). `O=C(NC(=S)Nc1ccc(Br)cc1F)C1CCCCC1` was tested, and the inhibition was 6.29% (inactive). In the case of `COc1ccc(CNC(=O)C2CCCC2)cc1`, the inhibition is reported as -1.61% (inactive). `CC(C)CNC(=O)CC(c1ccccc1)c1c(O)ccc2ccccc12` (stereo unspecified) was tested, and the inhibition was -0.65% (inactive). For `Cc1ccccc1-c1nnc(SCC(=O)NCc2ccc3c(c2)OCO3)n1C`, the inhibition was 0.29% (inactive). In the case of `COC(=O)c1ccc(NC(=O)CN(c2ccc(C)cc2)S(=O)(=O)c2c(C)n[nH]c2C)cc1`, the inhibition is reported as 3.33% (inactive). `C[C@@H](NC(=O)[C@@H]1Cc2ccccc2CN1)C(=O)NC1CCCC1` was tested, and the inhibition was 0.01% (inactive). `CC(=O)Nc1ccc(CN2CCC(Oc3ccc(C(=O)N4CCCC4)cc3)CC2)cc1` was tested, and the inhibition was 7.35% (active). In the case of `CSc1ccc(/C=C/C(=O)NC23CC4CC(CC(C4)C2)C3)cc1`, the inhibition is reported as -0.46% (inactive). With `COCCNc1nc(-n2nc(C)cc2C)nc2sc3c(c12)CCCC3` the inhibition was -2.91% (inactive). In the case of `Cc1noc(C)c1-c1nc(CSc2ccc(Cl)cc2)no1`, the inhibition is reported as -1.19% (inactive).
